Test results as given in PubChem BioAssay (NCI).
“And” between values parts separate entries of the source, which are not always exact repeats. Equal entries are not always repeated. Compounds without any hit were thinned out: in the full panel of roughly 79,000, 15% have a hit. The source made the active and inactive calls. No stated cut-off is given here; in the data, active means growth inhibition above about 70%; inactive means the rest.

Assays:
[1] = NCI Yeast Anticancer Drug Screen. Data for the sgs1 strain (AID 173);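 further: 0% = growth of vehicle-only control cultures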; settings: S. cerevisiae sgs1 mutant, stronger effect = higher value
Procedure, shortened: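 Yeast mutant strains carrying defined defects in DNA damage repair or cell cycle control were exposed to test compounds. Growth inhibition was scored against vehicle-treated controls.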

[2] = NCI Yeast Anticancer Drug Screen. Data for the mlh1 rad18 strain (AID 175); settings: S. cerevisiae mlh1 rad18 strain growth inhibition, stronger effect = higher value
Procedure, shortened: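 Growth inhibition of the yeast strain was measured after compound exposure and expressed relative to vehicle-treated controls. The strain carries defined defects in DNA damage repair.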

[3] = NCI Yeast Anticancer Drug Screen. Data for the rad18 strain (AID 177); settings: S. cerevisiae rad18 mutant growth inhibition, stronger effect = higher value
Procedure, shortened: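 Yeast carrying a defined DNA damage repair alteration were exposed to compounds. Growth inhibition was expressed relative to vehicle-treated controls.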

[4] = NCI Yeast Anticancer Drug Screen. Data for the wt1 strain (AID 149);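 further: 0% = growth of vehicle-treated wt1 cultures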; settings: S. cerevisiae wt1 strain (SPY 50644) growth inhibition, stronger effect = higher value
Procedure, shortened: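 Yeast wt1 strain exposed to compounds; growth inhibition measured relative to vehicle-treated controls.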

[5] = NCI Yeast Anticancer Drug Screen. Data for the rad50EPP+ strain (AID 151);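 further: 0% = growth of vehicle-treated control cultures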; settings: S. cerevisiae rad50 mutant strain, stronger effect = higher value
Procedure, shortened: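 Yeast strain carrying rad50 alteration (rad50EPP+) exposed to compounds; growth inhibition measured relative to vehicle-treated controls.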

[6] = NCI Yeast Anticancer Drug Screen. Data for the rad50 strain (AID 155);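 further: 0% = growth of vehicle-only cultures of the same strain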; settings: S. cerevisiae rad50 strain growth inhibition, stronger effect = higher value
Procedure, shortened: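 Yeast carrying a defined DNA repair defect were exposed to test compounds, and growth was compared with vehicle-treated controls to give percent inhibition.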

[7] = NCI Yeast Anticancer Drug Screen. Data for the mec2-1 strain (AID 157); settings: S. cerevisiae mec2-1 strain, stronger effect = higher value
Procedure, shortened: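 mec2-1 yeast strain, carrying an alteration in DNA damage repair or cell cycle control, was exposed to compounds; growth inhibition was measured relative to vehicle-treated controls.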

[8] = NCI Yeast Anticancer Drug Screen. Data for the sgs1 mgt1 strain (AID 161);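 further: 0% = growth of cultures given vehicle only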; settings: S. cerevisiae sgs1 mgt1 strain, stronger effect = higher value
Procedure, shortened: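 Compounds are added to genetically altered yeast, and growth is compared with cultures given vehicle alone to give percent inhibition.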

[9] = NCI Yeast Anticancer Drug Screen. Data for the CLN2oe strain (AID 163);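 further: 0% = growth of vehicle-only control cultures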; settings: S. cerevisiae CLN2oe strain, stronger effect = higher value
Procedure, shortened: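 Yeast cells carrying a defined cell-cycle control alteration were exposed to test compounds. Growth inhibition was scored against vehicle-treated control cultures.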

[10] = NCI Yeast Anticancer Drug Screen. Data for the cln2 rad14 strain (AID 165);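 further: 0% = growth equal to vehicle treated cultures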; settings: S. cerevisiae cln2 rad14 strain, stronger effect = higher value
Procedure, shortened: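 Yeast carrying cln2 and rad14 alterations (cell cycle control and DNA damage repair) were exposed to compounds. Growth inhibition was measured against vehicle-treated controls.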

[11] = NCI Yeast Anticancer Drug Screen. Data for the bub3 strain (AID 167); settings: S. cerevisiae bub3 mutant strain, stronger effect = higher value
Procedure, shortened: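 Compounds were applied to a genetically altered yeast strain carrying a cell-cycle control defect. Growth inhibition was scored against vehicle-treated controls.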

[12] = NCI Yeast Anticancer Drug Screen. Data for the wt2 strain (AID 169);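 further: 0% = growth of vehicle-treated yeast cultures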; settings: S. cerevisiae wt2 strain growth inhibition, stronger effect = higher value
Procedure, shortened: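 Yeast cells were exposed to test compounds, and growth inhibition was measured relative to vehicle-treated controls.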

[13] = NCI Yeast Anticancer Drug Screen. Data for the mlh1 strain (AID 171);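 further: 0% = growth of vehicle-treated control cultures of the same strain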; settings: S. cerevisiae mlh1 strain growth inhibition, stronger effect = higher value
Procedure, shortened: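 Yeast carrying a defined genetic alteration in DNA damage repair or cell cycle control were exposed to test compounds. Growth inhibition was measured relative to vehicle-treated controls.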

[14] = NCI Yeast Anticancer Drug Screen. Data for the mgt1 strain (AID 153); settings: S. cerevisiae mgt1 mutant growth inhibition, stronger effect = higher value
Procedure, shortened: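 Yeast mgt1 strain (DNA repair/cell-cycle alteration panel) exposed to compounds; growth inhibition measured relative to vehicle-treated controls.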

[15] = NCI Yeast Anticancer Drug Screen. Data for the rad14 strain (AID 159);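 further: 0% = growth of vehicle-treated control cultures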; settings: S. cerevisiae rad14 strain growth inhibition, stronger effect = higher value
Procedure, shortened: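 Yeast cells carrying a defined DNA-repair defect were exposed to compounds, and growth inhibition was calculated relative to vehicle-treated control cultures.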

[16] = at 5.0 µM (retest, dose inferred, filed as 0.5)
[17] = at 50.0 µM (retest, dose inferred, filed as 5.0)

Measured: growth inhibition

CC(=O)C1=C(O)C2(C)c3c(O)c(C)c(O)c(C(C)=O)c3OC2(Sc2ccccc2)CC1=O (centres undefined)
inactive: [1]; at 1.2 µM 20% | [1]; at 3.7 µM 35% | [1]; at 11.0 µM 48% | [1]; at 33.0 µM 55% | [2]; [16] 14% | [2]; at 50.0 µM 61.6% and 6.3% | [3]; at 1.2 µM 18% | [3]; at 3.7 µM 39% | [3]; at 11.0 µM 31% | [3]; at 33.0 µM 47%
active: [1]; at 100.0 µM 85% | [2]; [17] 89% | [3]; at 100.0 µM 82%

Nc1cc(F)cc2c1-c1ccc(F)cc1C2
inactive: [4]; at 1.2 µM -3% | [4]; at 3.7 µM -4% | [4]; at 11.0 µM -4% | [4]; at 33.0 µM 10% | [5]; at 1.2 µM 3% | [5]; at 3.7 µM 10% | [5]; at 11.0 µM 25% | [6]; at 1.2 µM 6% | [6]; at 3.7 µM -41% | [6]; [16] 1% | [6]; at 11.0 µM 33% | [6]; at 33.0 µM 47% | [6]; [17] 60% | [7]; at 1.2 µM -1% | [7]; at 3.7 µM 1% | [7]; [16] 2% | [7]; at 11.0 µM 2% | [7]; at 33.0 µM 23% | [7]; [17] 18% | [8]; [16] -5% | [8]; [17] 7% | [9]; at 1.2 µM -10% | [9]; at 3.7 µM -9% | [9]; at 11.0 µM -1% | [9]; at 33.0 µM 7% | [10]; [16] 0% | [10]; [17] 40% | [11]; at 1.2 µM -1% | [11]; at 3.7 µM -2% | [11]; [16] 3% | [11]; at 11.0 µM -2% | [11]; at 33.0 µM 16% | [11]; [17] 27% | [12]; at 1.2 µM -3% | [12]; at 3.7 µM 5% | [12]; at 11.0 µM -3% | [12]; at 33.0 µM 15% | [13]; at 1.2 µM -4% | [13]; at 3.7 µM -3% | [13]; at 11.0 µM -3% | [13]; at 33.0 µM 14% | [1]; at 1.2 µM -3% | [1]; at 3.7 µM 0% | [1]; at 11.0 µM 6% | [1]; at 33.0 µM 46% | [2]; [16] -1% | [2]; [17] 61% | [3]; at 1.2 µM -1% | [3]; at 3.7 µM 4% | [3]; at 11.0 µM 7% | [3]; at 33.0 µM 49%
active: [4]; at 100.0 µM 90% | [5]; at 33.0 µM 90% | [5]; at 100.0 µM 95% | [6]; at 50.0 µM 87% | [6]; at 100.0 µM 92% | [7]; at 50.0 µM 74.6% | [7]; at 100.0 µM 91% | [8]; at 50.0 µM 77% | [9]; at 100.0 µM 72% | [10]; at 50.0 µM 78.5% | [11]; at 50.0 µM 78.5% | [11]; at 100.0 µM 91% | [12]; at 100.0 µM 89% | [13]; at 100.0 µM 92% | [1]; at 100.0 µM 93% | [2]; at 50.0 µM 87.7% | [3]; at 100.0 µM 94%

O=C(O)c1ccccc1.[Ag]
active: [4]; at 1.2 µM 88% | [4]; at 3.7 µM 101% | [4]; at 11.0 µM 99% | [4]; at 33.0 µM 99% | [4]; at 100.0 µM 99% | [5]; at 1.2 µM 94% | [5]; at 3.7 µM 101% | [5]; at 11.0 µM 99% | [5]; at 33.0 µM 99% | [5]; at 100.0 µM 98% | [14]; at 1.2 µM 98% | [14]; at 3.7 µM 101% | [14]; at 11.0 µM 99% | [14]; at 33.0 µM 99% | [14]; at 100.0 µM 99% | [15]; at 1.2 µM 91% | [15]; at 3.7 µM 101% | [15]; at 11.0 µM 99% | [15]; at 33.0 µM 99% | [15]; at 100.0 µM 99% | [9]; at 3.7 µM 101% | [9]; at 11.0 µM 98% | [9]; at 33.0 µM 98% | [9]; at 100.0 µM 98% | [12]; at 1.2 µM 76% | [12]; at 3.7 µM 101% | [12]; at 11.0 µM 99% | [12]; at 33.0 µM 99% | [12]; at 100.0 µM 99% | [13]; at 1.2 µM 96% | [13]; at 3.7 µM 101% | [13]; at 11.0 µM 99% | [13]; at 33.0 µM 99% | [13]; at 100.0 µM 99% | [1]; at 1.2 µM 75% | [1]; at 3.7 µM 101% | [1]; at 11.0 µM 99% | [1]; at 33.0 µM 99% | [1]; at 100.0 µM 99% | [3]; at 1.2 µM 74% | [3]; at 3.7 µM 101% | [3]; at 11.0 µM 99% | [3]; at 33.0 µM 99% | [3]; at 100.0 µM 99%
inactive: [9]; at 1.2 µM 50%

CC(C)(C)[OH+][O-].[O-]c1ccc(Cl)cc1C=Nc1ccc(Cl)cc1[O-].[O]=[V]
inactive: [4]; at 1.2 µM 12% | [4]; at 3.7 µM 11% | [4]; at 11.0 µM 15% | [4]; at 33.0 µM 19% | [4]; at 100.0 µM 29% | [5]; at 1.2 µM 0% | [5]; at 3.7 µM 10% | [5]; at 11.0 µM 26% | [5]; at 33.0 µM 43% | [5]; at 100.0 µM 60% | [6]; at 1.2 µM -3% | [6]; at 3.7 µM 34% | [6]; [16] 19% | [6]; at 11.0 µM 44% | [6]; at 33.0 µM 46% | [6]; [17] 17% | [7]; at 1.2 µM 10% | [7]; at 3.7 µM 17% | [7]; [16] 24% | [7]; at 11.0 µM 13% | [7]; at 33.0 µM 31% | [7]; [17] 9% | [7]; at 100.0 µM 56% | [15]; at 1.2 µM 4% | [15]; at 3.7 µM 9% | [15]; at 11.0 µM 12% | [15]; at 33.0 µM 26% | [15]; at 100.0 µM 54% | [8]; [16] 20% | [8]; [17] 40% | [9]; at 1.2 µM -3% | [9]; at 3.7 µM -3% | [9]; at 11.0 µM 0% | [9]; at 33.0 µM 11% | [9]; at 100.0 µM 26% | [10]; [16] 6% | [10]; [17] 3% | [11]; at 1.2 µM 19% | [11]; at 3.7 µM 30% | [11]; [16] 41% | [11]; at 11.0 µM 45% | [11]; at 33.0 µM 58% | [11]; [17] 16% | [12]; at 1.2 µM 14% | [12]; at 3.7 µM 24% | [12]; at 11.0 µM 13% | [12]; at 33.0 µM 20% | [12]; at 100.0 µM 30% | [13]; at 1.2 µM 8% | [13]; at 3.7 µM 10% | [13]; at 11.0 µM 9% | [13]; at 33.0 µM 15% | [13]; at 100.0 µM 38% | [1]; at 1.2 µM 12% | [1]; at 3.7 µM 16% | [1]; at 11.0 µM 23% | [1]; at 33.0 µM 33% | [1]; at 100.0 µM 53% | [2]; [16] 24% | [2]; [17] 12% | [3]; at 1.2 µM 4% | [3]; at 3.7 µM 19% | [3]; at 11.0 µM 24% | [3]; at 33.0 µM 47%
active: [6]; at 50.0 µM 93.8% | [6]; at 100.0 µM 83% | [7]; at 50.0 µM 94.5% | [8]; at 50.0 µM 91.5% | [10]; at 50.0 µM 90.5% | [11]; at 50.0 µM 92.7% | [11]; at 100.0 µM 76% | [2]; at 50.0 µM 95.2% | [3]; at 100.0 µM 78%
